TrxR1 substrate: is turned over as a substrate by rat TrxR1; AID 588456; O89049; purified TrxR1 substrate turnover, NADPH consumption readout; hit rate 0.01% among 390,000; Potency, µM (doses to about 114 µM), for inactives: at the highest dose activity change, negative = substrate turnover; also: nearly all actives have a fitted effect of over 50% in size
Target sequence (O89049 whole entry, looked up): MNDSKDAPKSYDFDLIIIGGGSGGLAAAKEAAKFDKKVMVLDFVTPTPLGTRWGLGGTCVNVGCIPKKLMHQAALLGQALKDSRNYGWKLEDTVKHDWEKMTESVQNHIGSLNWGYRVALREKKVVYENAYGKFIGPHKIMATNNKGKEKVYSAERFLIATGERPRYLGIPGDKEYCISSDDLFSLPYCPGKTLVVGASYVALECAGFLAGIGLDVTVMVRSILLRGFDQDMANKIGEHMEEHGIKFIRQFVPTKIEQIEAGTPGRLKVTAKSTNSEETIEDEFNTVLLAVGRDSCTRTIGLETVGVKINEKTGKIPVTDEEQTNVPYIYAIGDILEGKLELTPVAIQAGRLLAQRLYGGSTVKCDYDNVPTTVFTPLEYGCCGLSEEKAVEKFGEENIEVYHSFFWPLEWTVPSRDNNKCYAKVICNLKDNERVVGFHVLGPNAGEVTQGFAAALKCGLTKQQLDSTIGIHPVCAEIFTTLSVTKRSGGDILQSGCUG
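Rat TrxR1, dispensed at 90 nM, was prereduced with 400 uM NADPH (final) for 5 min at ~22 deg C, then incubated with compound 15 min before 400 uM selenite. A first-read NADPH fluorescence drop versus no-compound background flagged substrates.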
IDH1 R132H inh: blocks human mutant IDH1 R132H enzyme. AID 602179. Potency, µM (series often up to 76.6 µM), for the others: at the top dose activity change, negative = inhibition, most hits filed as inhibitors. IDH1-R132H enzyme, NADPH consumption, diaphorase/resazurin fluorescence. hit rate 0.093% among 390,000; also: nearly all actives have a fitted effect of over 65% in size
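IDH1-R132H (0.5 ug/mL) preincubated 30 min with compound, then NADPH (0.016 mM) and alpha-KG (2 mM) added; 80 min at RT, pH 7.5. Remaining NADPH coupled via diaphorase/resazurin to fluorescence (540/590 nm); concentration-response curves normalized to no-enzyme control.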
TrxR1 inh: inhibitors of rat thioredoxin reductase 1. O89049. recombinant rTrxR1, NADPH fluorescence consumption, selenite substrate. Potency, µM (series often up to 114 µM), without a hit: at the top dose activity change, negative = inhibition, hits mostly inhibitors. hit rate 1% among 390,000. AID 588453; also: nearly all actives have a fitted effect of over 65% in size
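Rat TrxR1 (90 nM in the dispensed reagent) was pre-reduced with 400 uM NADPH for 5 min at room temperature, then incubated with compound for 15 min. After 400 uM selenite was added, NADPH fluorescence (Ex 340/Em 450 nm) was followed for 8 min.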
RGS4 inhibitor: human RGS4 inhibition; Transcreener GDP fluorescence polarization, RGS4-accelerated GTP hydrolysis; hit rate 0.039% among 390,000; AID 504845; Potency, µM (series often up to 114 µM), without a hit: top-dose activity change, negative = inhibition, most hits filed as inhibitors; P49798; also: nearly all actives have a fitted effect of over 75% in size
Target sequence (P49798 whole entry, looked up): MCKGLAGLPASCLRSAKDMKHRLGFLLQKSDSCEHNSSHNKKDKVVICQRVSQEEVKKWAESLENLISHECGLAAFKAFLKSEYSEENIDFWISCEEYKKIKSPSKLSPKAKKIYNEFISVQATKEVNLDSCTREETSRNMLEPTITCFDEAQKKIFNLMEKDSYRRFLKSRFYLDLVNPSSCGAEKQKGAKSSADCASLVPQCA
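MLSMR compounds (23 nl, pin-transferred) preincubated 10 min at room temperature with a 500nM (2x) first reagent, then RGS4 at 900nM (2x) plus Transcreener GDP mix added; fluorescence polarization (620/688 nm) read before and after 90 min at 30 °C.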
Eya2 phos inh: Eya2 (human) phosphatase inhibition | hit rate 0.006% among 330,000 | Potency, µM (top dose mostly 76.9 µM), inactives show top-dose activity, negative = inhibition, hits mostly inhibitors | recombinant Eya2, OMFP fluorescence dephosphorylation (OMFP is methylfluorescein phosphate)
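Eya2 (0.2 uM) preincubated 10 min at ambient with compound, then OMFP substrate added at 50 uM; 10 min reaction in 50 mM HEPES pH 7.5, 50 mM NaCl, 5 uM MgCl2, 0.05% BSA, 1 mM DTT. Fluorescence read at Ex 485/Em 525 nm.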
* = called active by the depositor; ? = inconclusive; nt = no result shown; ! = not active in a repeat; [ ] = remark or other dose. Only some compounds are listed: those with a hit (about 1.1% of all), similar ones and a draw of the others. Calls follow the shape of the dose curve; as a rule, active = well fitted curve in the direction sought with a large enough effect; inconclusive = small, poorly fitted or top-dose-only effect, or another doubt; inactive = no such curve, though single readings can be large; an effect the other way counts as inactive or inconclusive. % is scaled to controls: 0 for no effect and ±100 for the full control effect; potency is read from the fitted curve at half-maximal effect.

SMILES	TrxR1 substrate	IDH1 R132H inh	TrxR1 inh	RGS4 inhibitor	Eya2 phos inh
COc1ccc(C(=O)n2nc(-c3ccco3)nc2NCc2cccs2)cc1	-1%	4%	22µM*	-23%	nt
O=C(Nc1cccc2cccnc12)C(Cl)(Cl)Cl	0%	nt	28µM*	-14%	nt
Cc1ccc(S(=O)(=O)CCC(=O)c2ccc(O)cc2O)cc1	-5%	-2%	7.1µM*	?	-14%
COc1ccc(N(C(=O)COc2cccc(C)c2)S(=O)(=O)c2ccc(C)cc2)cc1	-3%	-5%	17%	-11%	7%
Cc1ccc(/C=C/C(=O)OCC(=O)NC(C)c2ccccc2)o1 (stereo unspecified)	-8%	7%	50µM*	-38%	-13%
Cc1ccc2occ(/C=N/NC(=O)[C@@H](N)Cc3ccccc3)c(=O)c2c1	1%[57.1 µM]	1%	15%[57.1 µM]	11%	?
Cc1ccccc1NC(=O)Cc1nc(COC(=O)c2ccc(NC(N)=O)cc2)cs1	4%	0%	17%	-5%	4%
COCCn1c(=NC(=O)CCS(=O)(=O)c2ccccc2)sc2ccccc21	4%	5%	7.1µM*	-16%	nt
Cc1ccc(C(=O)NCc2ccco2)cc1Br	1%	6%	18µM*	-34%	2%
Cc1ccc(/C=C/C(=O)Nc2cccnc2)o1	4%[57.1 µM]	10%	32µM*	-41%	4%
Cc1occc1-c1nnc(SCC(=O)NC(C)(C)C)n1C(C)c1ccccc1 (stereo unspecified)	-2%	-1%	-5%	40%	-13%
CCOc1ccc(-c2nnc(SCC(=O)Nc3cccc(C#N)c3)o2)cc1	-7%	14%	35µM*	-21%	nt
CC(=O)c1ccc(OCC(=O)N2CCCC2c2ccc3c(c2)OCCCO3)cc1 (stereo unspecified)	9%[57.1 µM]	1%	14%	11%	-5%
COc1ccc(NC(=O)c2nc(S(=O)(=O)Cc3ccc(C)cc3)ncc2Cl)cc1	6%	nt	2.5µM*	?	nt
Nc1ncnc2oc(-c3ccoc3)c(-c3ccco3)c12	25%	nt	50µM*	?	nt
COc1ccc(OC)c(NC(=O)c2c(NCc3ccc(C)o3)sc3c2CCCCC3)c1	3%[57.1 µM]	-10%	14µM*	?	nt
Nc1cccnc1Sc1cccc(Cl)c1	19%	11%	10µM*	-109%	-5%
O=C(O)C1Nc2c(C(=O)N3CCOCC3)cccc2C2C=CCC12 (stereo unspecified)	-7%	2%	1.6µM*	-28%	13%
Cc1ccc(S(=O)(=O)c2nc(S(C)(=O)=O)sc2N2CCC(C(N)=O)CC2)cc1	-4%	-9%	-4%	-25%	1%
COc1ccc(C(=O)C(CCCCC(CN(C)C)C(=O)c2ccc(OC)cc2)CN(C)C)cc1 (stereo unspecified)	-1%	7%	-19%	-20%	-4%
CN(C)CCCNC(=O)C1CCNCC1	-6%	1%	71µM*	15%	13%
O=C(N/N=C/C(Cl)=C/c1ccc([N+](=O)[O-])cc1)C(=O)Nc1cccc(C(=O)O)c1	-17%	0%	79µM*	?	-6%
Cc1ccnc(SCc2cc(=O)c(OC(=O)c3ccc(S(=O)(=O)N4CCCC4)cc3)co2)n1	3%	-5%	28µM*	-28%	-5%
CCOc1ccc(NC(=O)CCN2CCN(S(=O)(=O)c3cc(Cl)ccc3OC)CC2)cc1	7%[57.1 µM]	1%	-3%	27%	1%
C1CCC(N=C(NC23CC4CC(CC(C4)C2)C3)N2CCOCC2)CC1	6%[57.1 µM]	nt	7%[57.1 µM]	7%[56.9 µM]	-6%
SMILES	TrxR1 substrate	IDH1 R132H inh	TrxR1 inh	RGS4 inhibitor	Eya2 phos inh
Oc1cccc(C2c3[nH]c4ccccc4c3CCN2Cc2ccoc2)c1 (stereo unspecified)	6%	-11%	40µM*	-20%	8%
COC(=O)N1C(=O)[C@@](CC(C)C)(c2ccccc2)N1C(=O)OC	nt	nt	nt	nt	14%
Fc1ccc(N=C2NN=C(c3cc(F)ccc3F)CS2)cc1	12%[57.1 µM]	11µM*	22%	-40%	-1%
CC(CNC(=O)Cn1ccc(NC(=O)OCc2ccccc2)nc1=O)c1ccccc1 (stereo unspecified)	6%	1%	16%	-8%	3%
CC(=O)c1cccc(NC(=O)CCc2nnc3ccc(NCc4ccco4)nn23)c1	2%	3%	15%	-8%	0%
Fc1ccc(C2=Nc3cccc4cccc(c34)N2)cc1	-4%	1%	?	-16%	-2%
O=C1ON=C(c2ccccc2)/C1=C/c1ccc(OS(=O)(=O)c2ccccc2)cc1	-17%	-8%	2.8µM*	?	10%
CCOC(=O)c1c(NC(=S)Nc2ccccc2)sc2c1CC(C)(C)SC2	1%[57.1 µM]	7%	?	-51%	-16%
CC(=O)c1ccc(OCC(C)C)c(CC(C(N)=O)C(N)=O)c1	-1%	-6%	13%	-5%	-10%
O=C(COC(=O)Cc1cccc(C(F)(F)F)c1)NCc1ccco1	-5%	-12%	35µM*	-9%	9%
CCOC(=O)c1c(SCCN2CCCC2)n(-c2ccccc2)c(=S)n(-c2ccccc2)c1=O	4%	4%	32µM*	?	nt
Nc1nc(-c2ccccc2)c(CCCOc2ccc(NC(=O)CBr)cc2)c(=O)[nH]1	-5%	-6%	45µM*	8%	nt
O=C(CSc1ccc(-c2ccco2)nn1)Nc1ccc(F)cc1	8%	6%	32µM*	?	9%
CCc1cc(CNC(=O)c2cccc(OC3CCN(S(C)(=O)=O)CC3)c2)on1	-9%	5%	-10%	-25%	nt
NCCCS(=O)(=O)O	11%[57.1 µM]	-8%	11µM*!	-1%[56.9 µM]	-2%
COc1cccc(CNC(=O)CC2C(=O)NCCN2CCCc2ccccc2)c1 (stereo unspecified)	2%	-3%	25%[2.29 µM]	-15%	-12%
O=C(CSc1nc2ccc([N+](=O)[O-])cc2[nH]1)c1ccc2ccccc2c1	8%[57.1 µM]	9%	-4%	-4%	1%
Cc1ccc(C(=S)NCS(=O)(=O)c2ccc(C)cc2)cc1	9%	7%	?	7%	8%
O=C(NCc1ccco1)/C(=C/c1ccco1)NC(=O)c1ccc(Br)o1	-7%	2%	50µM*	-20%	-33%
Cc1[nH]c2ccccc2c1C(c1ccncc1)N1CCC(C)CC1 (stereo unspecified)	-5%	0%	-45%	12%	5%
CC1=C(C#N)c2nc(N)c(C#N)c(C)c2/C1=C\c1ccc(C)cc1	nt	nt	nt	nt	7%
O=S(NCc1ccco1)C12CC3CC(CC(C3)C1)C2 (stereo unspecified)	11%	-3%	35µM*	-16%	9%
C=CCN1C=C2C(=O)C(C)(OC(=O)c3ccc(OC)cc3)C(=O)C(c3ccco3)=C2C=C1CCCC (stereo unspecified)	12%[57.1 µM]	-15%	7.1µM*	-6%	8%
Cc1ccc(-c2ccc(NC(=O)C3C4C=CC(C4)C3C(=O)O)cc2)o1 (stereo unspecified)	-11%	-3%	22µM*	-54%	-1%
COc1ccc(Cl)cc1NC(=O)Nc1c[nH]c(=O)[nH]c1=O	9%[57.1 µM]	-14%	29%[57.1 µM]	-35%	nt

High-throughput results (PubChem)
